Experimental data taken from PubChem BioAssay (NCATS).
Results filed as inconclusive are left out. The source made the active and inactive calls. Unless noted, the call rests on the fitted dose curve; in most records, active means well fitted cell-killing curve with a large enough effect; inconclusive means small, poorly fitted or top-dose-only effect; inactive means flat fitted curve, though single readings scatter.

Tests used:
[1] = Cell Viability - LYMP2-006 (AID 978); further: series mostly up to about 92 µM; on the % scale 0 is the no-effect control and ±100 the full control effect; nearly all actives have a fitted effect of over 60% in size
How it was run: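 Concentration-dependent loss of intracellular ATP in a human lymphoblastoid line after 24 hr treatment at 37 C was measured by CellTiter-Glo luminescence, with AC50 values obtained from standard Hill-equation modelling.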

[2] = Cell Viability - LYMP2-007 (AID 979);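 further: cells exposed to compound for 24 h before reading; 0% = DMSO only and the negative end = 92 µM tetraoctylammonium bromide; nearly all actives have a fitted effect of over 60% in size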
How it was run: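 Human lymphoblastoid LYMP2-007 cells (2500/well) preincubated 5 h at 37 C, then treated 24 h at 37 C in complete medium. Viability by CellTiter-Glo ATP luminescence after 30 min at room temperature; AC50 from Hill fits.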

[3] = Cell Viability - LYMP2-008 (AID 980); further: on the % scale 0 is the no-effect control and ±100 the full control effect; nearly all actives have a fitted effect of over 60% in size
How it was run: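 LYMP2-008 lymphoblastoid cells (2500/well) plated 5 h, then treated 24 h at 37 C in complete medium. Viability read as intracellular ATP by CellTiter-Glo luminescence after 30 min at room temperature; AC50 from Hill fits.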

[4] = Cell Viability - LYMP2-010 (AID 981); further: on the % scale 0 is the no-effect control and ±100 the full control effect; nearly all actives have a fitted effect of over 55% in size
How it was run: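 Human lymphoblastoid LYMP2-010 cells (2500/well) treated 24 h at 37 C in complete medium; viability read as intracellular ATP by CellTiter-Glo luminescence. AC50 from Hill fits of concentration-response data; tetraoctylammonium bromide positive control.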

[5] = Cell Viability - LYMP2-012 (AID 982);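 further: cellular ATP by luciferase luminescence where a drop means cytotoxicity; cells exposed to compound for one day before reading; 0% = DMSO only and full loss = 92 µM tetraoctylammonium bromide; nearly all actives have a fitted effect of over 55% in size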
[6] = Cell Viability - LYMP2-014 (AID 983);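 further: series mostly up to about 92 µM; plate controls were DMSO only for no effect and 92 µM tetraoctylammonium bromide for full effect; nearly all actives have a fitted effect of over 50% in size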
How it was run: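 LYMP2-014 human lymphoblastoid cells, 2500/well, treated 24 h at 37 C in complete medium; viability by CellTiter-Glo ATP luminescence after 30 min at room temperature. AC50 from Hill fits of qHTS concentration-response; tetraoctylammonium bromide positive control.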

[7] = Cell Viability - LYMP2-016 (AID 984); further: on the % scale 0 is the no-effect control and ±100 the full control effect; nearly all actives have a fitted effect of over 55% in size
How it was run: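 Acute toxicity in a Coriell human lymphoblastoid line is scored as loss of intracellular ATP over 24 h of treatment in complete medium. CellTiter-Glo signal is fitted across concentrations with the Hill equation to give AC50.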

[8] = Cell Viability - LYMP2-018 (AID 985);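 further: compound exposure lasted 24 hr at 37 °C; plate controls were DMSO only for no effect and tetraoctylammonium bromide at 92 µM for full effect; nearly all actives have a fitted effect of over 50% in size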
How it was run: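 Human lymphoblastoid LYMP2-018 cells, 2500/well, settled 5 hr at 37 C then exposed to compound 24 hr at 37 C; intracellular ATP measured by CellTiter-Glo luminescence. AC50 from Hill-equation concentration-response fits.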

[9] = Cell Viability - LYMP2-020 (AID 986);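 further: series mostly up to about 92 µM; plate controls were DMSO only for no effect and tetraoctylammonium bromide at 92 µM for full effect; nearly all actives have a fitted effect of over 55% in size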
How it was run: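 Human lymphoblastoid LYMP2-020 cells (2500/well) preincubated 5 h at 37 C, then treated 24 h at 37 C. Viability measured as intracellular ATP by CellTiter-Glo luminescence after 30 min at room temperature; AC50 from Hill fits.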

[10] = Cell Viability - LYMP2-022 (AID 987)
How it was run: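 LYMP2-022 lymphoblastoid cells (2500/well, complete medium) were treated with compounds for 24 hours at 37 C; intracellular ATP was then read by CellTiter-Glo luminescence after 30 min at room temperature. AC50 values were derived from Hill-equation fits.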

[11] = Cell Viability - LYMP2-024 (AID 988);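 further: plate controls were DMSO only for no effect and 92 µM tetraoctylammonium bromide for full effect; nearly all actives have a fitted effect of over 60% in size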
How it was run: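 Human lymphoblastoid LYMP2-024 cells (2500/well) rested 5 hr, then treated with compound for 24 hr at 37 C in complete medium. Viability was measured as intracellular ATP by CellTiter-Glo luminescence. AC50 values came from Hill-equation fits.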

[12] = Cell Viability - LYMP2-026 (AID 989); further: on the % scale 0 is the no-effect control and ±100 the full control effect; nearly all actives have a fitted effect of over 50% in size
How it was run: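 Human lymphoblastoid LYMP2-026 cells, 2500/well, exposed to compound 24 h at 37 C in complete medium. Viability as intracellular ATP by CellTiter-Glo luminescence; AC50 from Hill fits of qHTS concentration-response.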

[13] = Cell Viability - LYMP1-002 - Assay at 24 hr (AID 993); further: on the % scale 0 is the no-effect control and ±100 the full control effect
How it was run: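 Human lymphoblastoid LYMP1-002 cells (2500/well) treated 24 h at 37 °C; viability as intracellular ATP by CellTiter-Glo luminescence. Tetraoctylammonium bromide as positive control; AC50 from Hill-equation fits of qHTS concentration-response.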

[14] = Cell Viability - LYMP1-002 - Assay at 40 hr (AID 994)
How it was run: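 LYMP1-002 human lymphoblastoid cells (2500/well, complete medium) were treated with compounds for 40 hr at 37 C. Intracellular ATP was measured by CellTiter-Glo luminescence, and AC50 values came from Hill-equation fits of concentration-response data; tetraoctylammonium bromide was the positive control.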

[15] = qHTS Assay for Identification of Small Molecule Inducers of Hypoxia Response (AID 2120; active means well fitted curve in the direction sought with a large enough effect in the signal ratio, with a control signal flat, not every such curve was filed as active; the % refers to the signal ratio; further: 0% is about no effect)
How it was run: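 HRE-bla ME-180 cells in Opti-MEM with 0.5% dialyzed FBS, pre-plated 4-5 h, then compound titration for 17 h at 37 degrees Celsius. CCF4 loaded 2.5 h at room temperature; 460/530 nm ratio gave %Activity and AC50 for induction.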

[16] = molecular target: Estrogen receptor (Homo sapiens) (UniProt P03372); experiment: qHTS assay for small molecule antagonists of estrogen receptor alpha signaling (AID 588513; active means well fitted curve in the direction sought with a large enough effect in the signal ratio, with a control signal flat, not every such curve was filed as active; the % refers to the signal ratio; further: on the % scale 0 is the no-effect control and ±100 the full control effect)
How it was run: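 Cells were plated at 5000/well and incubated 4 h at 37 C. Compounds were added as 1:2 dilution series, duplicates. 17-beta-estradiol (0.5nM final) was added for 18 h before CCF4 detection.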

[17] = molecular target: Estrogen receptor (Homo sapiens) (UniProt P03372); experiment: qHTS assay for small molecule agonists of estrogen receptor alpha signaling (AID 588514; calls by dose curve;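 further: 0% = vehicle only and 100% = reference agonist; nearly all actives have a fitted effect of over 70% in size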)
How it was run: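 ER-alpha-UAS-bla GripTite HEK293 cells, 5000/well in 2% charcoal/dextran-stripped FBS medium, treated with compound titrations 18 h at 37 C. CCF4 beta-lactamase read by fluorescence after 2 h RT; normalised to 20 nM 17-beta-estradiol (100%) and DMSO (0%), Hill fit for EC50 and efficacy.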

[18] = molecular target: Bile acid receptor (Homo sapiens) (UniProt Q96RI1); experiment: qHTS assay for small molecule antagonists of farnesoid X receptor signaling (AID 588526; calls by dose curve; further: on the % scale 0 is the no-effect control and ±100 the full control effect)
How it was run: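 Concentration-response titrations were fitted to the Hill equation for half-maximal inhibition and maximal response, with data normalised to 50 uM chenodeoxycholic acid and DMSO control wells. Cells: FXR-UAS-bla HEK293T, dialyzed FBS.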

[19] = molecular target: Bile acid receptor (Homo sapiens) (UniProt Q96RI1); experiment: qHTS assay for small molecule agonists of farnesoid X receptor signaling (AID 588527; calls by dose curve;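 further: series mostly up to about 77 µM; 0% = vehicle basal and 100% = reference agonist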); conditions: HEK293T FXR-UAS-bla, beta-lactamase ratio, 16 h; hits give high values
How it was run: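 Agonist-mode beta-lactamase reporter in GeneBLAzer FXR-UAS-bla HEK293T cells, titration up to 92 uM, 16 h exposure at 37 C, CCF4 fluorescence. Response scaled to DMSO (0%) and 100 uM chenodeoxycholic acid (100%), then Hill-fitted for EC50 and efficacy.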

[20] = molecular target: Glucocorticoid receptor (Homo sapiens) (UniProt P04150); experiment: qHTS assay for small molecule agonists of glucocorticoid receptor signaling (AID 588532; active means well fitted curve in the direction sought with a large enough effect in the signal ratio, with a control signal flat; the % refers to the signal ratio;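 further: 100% = dexamethasone at 0.1 µM and 0% = DMSO only wells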); conditions: HeLa MMTV-bla, beta-lactamase ratio, agonist, 18 h; hits give high values; percent of dexamethasone control, DMSO zero
How it was run: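 Stimulation of a glucocorticoid response element-driven beta-lactamase gene was measured in HeLa cells. Responses were scaled between DMSO basal and 0.1 uM dexamethasone, then fitted for half-maximal stimulation.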

[21] = molecular target: Glucocorticoid receptor (Homo sapiens) (UniProt P04150); experiment: qHTS assay for small molecule antagonists of glucocorticoid receptor signaling (AID 588533; active means well fitted inhibition curve with a large enough effect in the signal ratio, with a control signal flat, not every such curve was filed as active; the % refers to the signal ratio;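 further: cells stimulated with 2 nM dexamethasone as agonist; on the % scale 0 is the no-effect control and ±100 the full control effect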)
How it was run: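 Antagonist-mode qHTS: compound titrations added to GRE-bla HeLa cells, then dexamethasone 2 nM final; 18 h, 37 C. CCF4 FRET fluorescence normalized to dexamethasone and DMSO; IC50 from Hill fit.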

[22] = molecular target: Peroxisome proliferator-activated receptor delta (Homo sapiens) (UniProt Q03181); experiment: qHTS assay for small molecule agonists of peroxisome proliferator-activated receptor delta signaling (AID 588534; calls by dose curve;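 further: 0% = DMSO basal wells and 100% = positive control agonist at 10 µM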)
How it was run: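 Cells carrying a PPAR-delta beta-lactamase reporter were treated with compounds for 18 h at 37 °C in agonist mode. CCF4 fluorescence was read after 2 h; EC50 and efficacy from Hill fits.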

Glucocorticoid receptor (Homo sapiens), sequence (P04150 whole entry, looked up): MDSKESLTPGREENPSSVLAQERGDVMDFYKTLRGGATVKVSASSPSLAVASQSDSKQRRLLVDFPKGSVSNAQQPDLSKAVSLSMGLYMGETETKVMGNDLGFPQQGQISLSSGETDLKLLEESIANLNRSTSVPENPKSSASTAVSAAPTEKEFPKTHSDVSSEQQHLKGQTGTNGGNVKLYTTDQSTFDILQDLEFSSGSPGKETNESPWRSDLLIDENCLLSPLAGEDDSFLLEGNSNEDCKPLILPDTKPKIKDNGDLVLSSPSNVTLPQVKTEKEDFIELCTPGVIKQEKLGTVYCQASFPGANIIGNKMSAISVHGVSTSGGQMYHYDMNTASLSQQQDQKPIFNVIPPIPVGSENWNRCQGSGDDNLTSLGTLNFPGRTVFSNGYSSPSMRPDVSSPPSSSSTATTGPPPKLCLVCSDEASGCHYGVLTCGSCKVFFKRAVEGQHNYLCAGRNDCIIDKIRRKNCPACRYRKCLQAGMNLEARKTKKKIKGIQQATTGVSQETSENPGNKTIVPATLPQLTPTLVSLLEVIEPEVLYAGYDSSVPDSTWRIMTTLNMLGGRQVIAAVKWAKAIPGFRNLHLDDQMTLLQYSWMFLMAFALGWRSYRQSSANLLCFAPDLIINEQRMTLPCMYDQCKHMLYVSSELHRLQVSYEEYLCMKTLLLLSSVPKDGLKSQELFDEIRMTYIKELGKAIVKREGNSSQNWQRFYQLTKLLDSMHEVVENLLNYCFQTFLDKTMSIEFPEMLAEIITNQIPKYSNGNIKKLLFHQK
Bile acid receptor (Homo sapiens), sequence (Q96RI1 whole entry, looked up): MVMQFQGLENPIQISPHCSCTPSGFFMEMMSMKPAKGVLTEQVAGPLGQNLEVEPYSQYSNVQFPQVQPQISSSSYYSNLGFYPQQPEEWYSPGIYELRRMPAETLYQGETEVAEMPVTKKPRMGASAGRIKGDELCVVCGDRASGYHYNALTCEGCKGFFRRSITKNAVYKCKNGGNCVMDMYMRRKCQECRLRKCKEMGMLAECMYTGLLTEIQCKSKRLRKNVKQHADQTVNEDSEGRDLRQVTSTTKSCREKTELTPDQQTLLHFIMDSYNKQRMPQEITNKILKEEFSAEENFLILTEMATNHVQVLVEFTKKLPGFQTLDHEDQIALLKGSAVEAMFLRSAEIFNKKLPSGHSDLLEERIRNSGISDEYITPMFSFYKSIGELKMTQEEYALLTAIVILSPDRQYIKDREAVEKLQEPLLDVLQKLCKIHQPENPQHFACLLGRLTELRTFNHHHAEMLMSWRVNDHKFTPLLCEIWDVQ
Estrogen receptor (Homo sapiens), sequence (P03372 whole entry, looked up): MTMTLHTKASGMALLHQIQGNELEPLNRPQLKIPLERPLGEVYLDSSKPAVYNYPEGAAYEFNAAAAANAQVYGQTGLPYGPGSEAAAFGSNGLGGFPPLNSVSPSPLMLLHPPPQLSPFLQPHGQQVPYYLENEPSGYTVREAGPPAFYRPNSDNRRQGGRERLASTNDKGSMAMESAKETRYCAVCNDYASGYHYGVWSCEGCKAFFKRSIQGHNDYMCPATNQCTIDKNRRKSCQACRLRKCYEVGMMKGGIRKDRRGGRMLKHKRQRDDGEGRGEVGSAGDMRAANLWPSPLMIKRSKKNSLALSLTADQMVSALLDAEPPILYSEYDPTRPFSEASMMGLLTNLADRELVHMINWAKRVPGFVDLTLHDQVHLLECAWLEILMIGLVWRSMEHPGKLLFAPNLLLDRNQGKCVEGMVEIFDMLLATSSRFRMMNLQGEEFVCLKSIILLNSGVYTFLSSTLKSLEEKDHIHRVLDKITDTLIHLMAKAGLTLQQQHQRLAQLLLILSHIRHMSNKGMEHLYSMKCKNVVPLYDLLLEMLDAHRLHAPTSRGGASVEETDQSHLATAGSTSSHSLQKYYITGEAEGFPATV
Peroxisome proliferator-activated receptor delta (Homo sapiens), sequence (Q03181 whole entry, looked up): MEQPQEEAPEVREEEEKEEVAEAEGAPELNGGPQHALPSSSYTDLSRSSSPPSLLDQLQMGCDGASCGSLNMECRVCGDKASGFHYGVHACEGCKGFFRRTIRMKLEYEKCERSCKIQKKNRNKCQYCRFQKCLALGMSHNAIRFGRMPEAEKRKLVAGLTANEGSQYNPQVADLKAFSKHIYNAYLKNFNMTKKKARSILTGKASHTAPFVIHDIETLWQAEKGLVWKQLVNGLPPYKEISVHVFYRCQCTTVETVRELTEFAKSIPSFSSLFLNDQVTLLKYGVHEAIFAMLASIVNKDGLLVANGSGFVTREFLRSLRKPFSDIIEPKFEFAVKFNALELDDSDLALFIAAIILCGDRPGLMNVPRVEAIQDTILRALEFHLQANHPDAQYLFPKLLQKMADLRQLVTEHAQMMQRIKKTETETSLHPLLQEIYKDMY

C=CC(=C)C
inactive: Potency [1] | Potency [2] | Potency [3] | Potency [4] | Potency [5] | Potency [6] | Potency [7] | Potency [8] | Potency [9] | Potency [10] | Potency [11] | Potency [12] | Potency [13] | Potency [14] | outcome [15] | Potency [16] | Potency [17] | outcome [18] | activation [19] -1.71% | activation [20] -4.98% | Potency [21] | outcome [22]
